Source: PubChem BioAssay
For some assays here: Potency and affinity values are given separately. Activity calls are given as the source filed them.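 The calls were made as follows, unless noted: active = primary screen inhibitor hit that blocks the TRPC4 channel at some tested dose, yielding a dose curve; inactive = the rest.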

Assays:
[1] = test system: TRPC4 beta (transient receptor potential cation channel C4), mouse; experiment: TRPC4 cation channel opening, retest – cell-based, Fluo4 calcium, HEK293 TRPC4beta/mu-opioid, duplicates, 10 µM, confirmation (AID 2426;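 active = fluorescence ratio normalized to control raised more than 50% in primary screen plus both repeat runs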;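 as to activation: percent rise of integrated ratio over buffer wells lacking compound which define 0%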); conditions: Fluo4 calcium fluorescence, at 10 µM; hits give high values
[2] = test system: transient receptor potential cation channel C4 beta (TRPC4), mouse; experiment: TRPC4 cation channel opening, second retest – cell-based, second round, Fluo4, HEK293 TRPC4beta/mu-opioid, 1 µM, confirmation (AID 2461;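 active = primary screen active and over 50% activation in each of two duplicate runs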;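 as to activation: 0% = wells without test compound as baseline of integrated fluorescence ratio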); conditions: Fluo4 calcium fluorescence, at 1 µM; hits give high values
[3] = test system: TRPC4 (transient receptor potential cation channel C4 beta), mouse; experiment: potentiation of DAMGO EC20 TRPC4 response – cell-based, second round, Fluo-4, HEK293 TRPC4beta/mu-opioid, 1 µM, confirmation (AID 2554;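 active = primary screen hit whose fluorescence ratio, in both repeats, exceeds the weak agonist control mean by 3 SD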); conditions: DAMGO EC20, Fluo-4 calcium flux, at 1 µM; hits give high values
[4] = test system: TRPC4 beta (transient receptor potential cation channel C4), mouse; experiment: potentiation of DAMGO EC20 TRPC4 response – cell-based, Fluo-4, HEK293 TRPC4beta/mu-opioid, confirmation (AID 2555;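 active = primary screen hit whose calcium fluorescence ratio, in both repeats, exceeds the weak agonist control mean by 3 SD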); conditions: DAMGO EC20, Fluo-4 calcium flux, at 10 µM; hits give high values
[5] = target: Short transient receptor potential channel 4 (Mus musculus) (UniProt Q9QUQ5); experiment: blockers of DAMGO-evoked TRPC4 calcium flux – cell-based, Fluo4, HEK293 TRPC4beta/mu-opioid, confirmation (AID 2636;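 active = calcium signal cut by more than 3 SD below the full-agonist control yet still positive, in both repeats and the earlier primary screen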); conditions: at 10 µM; hits give high values
Short transient receptor potential channel 4 (Mus musculus), sequence (Q9QUQ5 whole entry, looked up): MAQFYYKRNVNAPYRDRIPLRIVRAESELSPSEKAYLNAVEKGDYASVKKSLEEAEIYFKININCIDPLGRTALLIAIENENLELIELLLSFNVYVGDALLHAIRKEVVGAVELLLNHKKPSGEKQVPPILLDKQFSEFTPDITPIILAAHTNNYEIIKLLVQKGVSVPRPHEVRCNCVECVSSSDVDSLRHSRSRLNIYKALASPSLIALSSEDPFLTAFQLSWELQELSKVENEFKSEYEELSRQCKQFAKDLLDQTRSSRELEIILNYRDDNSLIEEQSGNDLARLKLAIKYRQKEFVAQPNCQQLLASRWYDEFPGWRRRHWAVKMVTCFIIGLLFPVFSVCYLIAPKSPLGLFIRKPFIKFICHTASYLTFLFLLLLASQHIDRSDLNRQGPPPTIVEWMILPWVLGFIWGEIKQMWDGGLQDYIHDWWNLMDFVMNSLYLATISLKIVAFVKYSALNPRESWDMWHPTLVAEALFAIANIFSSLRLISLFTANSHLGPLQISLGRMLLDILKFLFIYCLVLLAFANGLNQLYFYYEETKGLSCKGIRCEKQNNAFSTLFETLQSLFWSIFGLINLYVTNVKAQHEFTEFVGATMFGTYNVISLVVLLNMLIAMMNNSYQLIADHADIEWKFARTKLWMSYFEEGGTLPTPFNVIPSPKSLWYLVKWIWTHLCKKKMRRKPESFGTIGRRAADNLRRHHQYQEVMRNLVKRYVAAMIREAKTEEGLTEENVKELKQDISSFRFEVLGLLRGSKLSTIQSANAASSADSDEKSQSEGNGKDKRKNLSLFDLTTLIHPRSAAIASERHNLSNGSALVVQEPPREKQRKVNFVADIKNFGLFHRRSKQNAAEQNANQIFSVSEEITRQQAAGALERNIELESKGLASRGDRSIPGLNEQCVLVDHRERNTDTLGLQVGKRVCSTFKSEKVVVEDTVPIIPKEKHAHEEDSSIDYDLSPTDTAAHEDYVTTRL

[6] = target: Short transient receptor potential channel 4 (Mus musculus) (UniProt Q9QUQ5); experiment: blockers of DAMGO-evoked TRPC4 calcium flux – cell-based, second round, Fluo4, HEK293 TRPC4beta/mu-opioid, 1 µM, confirmation (AID 2637;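 active = calcium signal ratio cut to more than 3 SD under the fully stimulated control mean yet still positive, in both repeats and the primary screen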); conditions: at 1 µM; hits give high values
[7] = target: Short transient receptor potential channel 4 (Mus musculus) (UniProt Q9QUQ5); experiment: potentiation of DAMGO-evoked TRPC4 calcium signal – cell-based, HEK293 TRPC4/mu-opioid, Fluo-4 calcium, EC20 DAMGO, dose response (AID 434941;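 active = earlier screen potentiator hit that boosts the TRPC4 ion channel at some dose, with a dose response; inactive = no potentiation, no dose response, or not a prior hit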;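 also: calcium entry triggered by an EC20 dose of DAMGO at the co-expressed mu-opioid receptor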)
[8] = target: Short transient receptor potential channel 4 (Mus musculus) (UniProt Q9QUQ5); experiment: block of DAMGO-driven TRPC4 calcium entry – cell-based, HEK293 TRPC4/mu-opioid, Fluo-4 calcium, dose response (AID 434942)
[9] = target: Short transient receptor potential channel 6 (Mus musculus) (UniProt Q61143); experiment: TRPC6 blockade by TRPC4 inhibitor hits – cell-based, HEK293, membrane potential dye, duplicate, selectivity assay for TRPC4 inhibitor project, confirmation (AID 434948;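 active = active in primary screen and both duplicates, each dropping signal beyond three positive-control SD with fluorescence still positive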); conditions: HEK293 TRPC6, membrane potential dye fluorescence, at 10 µM, stimulated with maximal-effect acetylcholine; hits give high values
Short transient receptor potential channel 6 (Mus musculus), sequence (Q61143 whole entry, looked up): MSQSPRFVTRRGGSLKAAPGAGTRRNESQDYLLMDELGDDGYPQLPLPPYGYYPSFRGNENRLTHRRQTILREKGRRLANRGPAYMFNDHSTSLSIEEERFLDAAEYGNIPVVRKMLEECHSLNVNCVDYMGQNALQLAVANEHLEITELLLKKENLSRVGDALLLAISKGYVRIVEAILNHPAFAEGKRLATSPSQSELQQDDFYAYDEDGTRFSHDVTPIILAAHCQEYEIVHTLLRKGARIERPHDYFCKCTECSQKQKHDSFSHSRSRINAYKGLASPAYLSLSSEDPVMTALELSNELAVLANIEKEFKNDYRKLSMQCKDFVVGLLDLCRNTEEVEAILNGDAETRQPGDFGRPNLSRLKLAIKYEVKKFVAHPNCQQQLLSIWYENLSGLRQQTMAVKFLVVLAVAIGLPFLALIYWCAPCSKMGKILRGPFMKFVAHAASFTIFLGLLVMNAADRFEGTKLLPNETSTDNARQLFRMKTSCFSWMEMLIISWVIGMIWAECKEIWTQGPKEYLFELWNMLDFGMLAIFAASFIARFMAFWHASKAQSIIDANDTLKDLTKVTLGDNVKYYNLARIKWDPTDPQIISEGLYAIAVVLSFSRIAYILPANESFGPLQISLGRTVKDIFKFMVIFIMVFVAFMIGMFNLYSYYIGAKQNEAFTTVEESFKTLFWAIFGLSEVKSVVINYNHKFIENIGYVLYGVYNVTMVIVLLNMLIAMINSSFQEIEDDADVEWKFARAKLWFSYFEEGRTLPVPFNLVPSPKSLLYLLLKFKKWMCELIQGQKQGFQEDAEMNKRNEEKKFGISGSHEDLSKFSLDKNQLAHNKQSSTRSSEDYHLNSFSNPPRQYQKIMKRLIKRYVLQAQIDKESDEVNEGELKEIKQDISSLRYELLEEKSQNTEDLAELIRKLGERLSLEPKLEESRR

[10] = target: Short transient receptor potential channel 6 (Mus musculus) (UniProt Q61143); experiment: TRPC6 opening by TRPC4 activator hits – cell-based, HEK293, membrane potential dye, duplicate, selectivity assay for TRPC4 activator project, confirmation (AID 434950;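 active = membrane potential signal rise above negative control mean plus 3 SD in both duplicates, also active in the earlier TRPC4 screen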;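 as to activation: 0% = buffer only wells and 100% = acetylcholine maximal-effect wells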); conditions: HEK293 TRPC6, membrane potential fluorescence, at 10 µM; activation: hits give high values; outcome: activation
[11] = target: Short transient receptor potential channel 6 (Mus musculus) (UniProt Q61143); experiment: positive modulators of mouse TRPC6 channel – HEK293 cells, membrane potential dye, duplicate, selectivity assay for TRPC4 potentiator project, confirmation (AID 434952;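 active = compound raising the membrane signal above positive-control mean plus 3 SD in both repeats, and a primary screen hit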); conditions: HEK293 TRPC6, membrane potential dye fluorescence, at 10 µM, maximal acetylcholine added after compound; hits give high values
[12] = target: Short transient receptor potential channel 4 (Mus musculus) (UniProt Q9QUQ5); experiment: calcium flux activators in TRPC4/5HT1a cells, counter-screen for TRPC4 activator project, cell-based, second counter screen, HEK293 TRPC4/5HT1a, Fluo-4 (AID 434977;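 active = calcium signal rise above buffer-control mean plus 5 SD in both duplicates, and also a hit in the primary screen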;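 as to activation: plate controls were assay buffer for no effect and maximal serotonin response for full effect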); conditions: Fluo-4 calcium flux, at 10 µM; hits give high values
[13] = serotonin-gated TRPC4 signal block – cell-based, second counter screen, HEK293 TRPC4/5HT1a, Fluo-4, counter-screen for TRPC4 inhibitor project, confirmation (AID 434978;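 active = primary screen active whose calcium signal fell more than 3 SD beyond the full-serotonin control mean in both duplicate plates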;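 also: serotonin given first at submaximal then at maximal dose after compound preincubation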); conditions: Fluo-4 calcium flux, at 10 µM, serotonin added to trigger calcium flux; hits give high values
[14] = test system: TRPC4 (mouse), co-expressed with 5HT1a in HEK293; experiment: enhancement of serotonin-evoked TRPC4 response – cell-based, second counter screen, HEK293 TRPC4/5HT1a, Fluo-4, counter-screen for TRPC4 potentiator project, confirmation (AID 434979;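 active = signal rise over 3 SD above mean of control wells given weak agonist, in both repeats and first screen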); conditions: Fluo-4 calcium flux, at 10 µM, serotonin added at its EC20 dose; hits give high values
[15] = nonspecific calcium rise without TRPC4 – cell-based, HEK293 mu-opioid receptor line, counter-screen for TRPC4 activator project, confirmation (AID 449723;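 active = hit in primary screen, with calcium signal over 5 SD above buffer well mean in both duplicates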;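 also: counter screen cells carry the mu-opioid receptor alone and lack TRPC4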); conditions: HEK293 mu-opioid cells, Fluo-4 calcium fluorescence, at 10 µM; hits give high values
[16] = nonspecific potentiation of DAMGO calcium response – cell-based, HEK293 mu-opioid receptor line, counter-screen for TRPC4 allosteric potentiator project, confirmation (AID 449724;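 active = calcium signal rise more than 3 SD above the low-dose agonist control mean, in both duplicate plates and the primary screen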); conditions: HEK293 mu-opioid receptor cells, Fluo-4 calcium flux, at 10 µM, compound added before EC20 DAMGO stimulus; hits give high values

CCOC(=O)C1(CCc2ccccc2)CCN(Cc2ccc(OC)cc2)CC1
inactive: outcome [2] | outcome [3] | outcome [4] | outcome [5] | outcome [6] | outcome [7] | outcome [8] | outcome [9] | outcome [11] | outcome [12] | outcome [13] | outcome [14] | outcome [15] | outcome [16]
active: activation [1] 101% | activation [10] 77.5%

Cc1sc2ncnc(NC3CCN(Cc4ccccc4)CC3)c2c1C
inactive: outcome [3] | outcome [4] | outcome [5] | outcome [6] | outcome [7] | outcome [8] | outcome [9] | outcome [10] | outcome [11] | outcome [13] | outcome [14] | outcome [15] | outcome [16]
active: activation [1] 240% | activation [2] 199% | activation [12] 145%

Cc1cc(OCCCCn2ccnc2)cc(C)c1Cl
inactive: outcome [2] | outcome [3] | outcome [4] | outcome [5] | outcome [6] | outcome [7] | outcome [8] | outcome [9] | outcome [11] | outcome [13] | outcome [14] | outcome [15] | outcome [16]
active: activation [1] 102% | activation [10] 50% | activation [12] 20.1%

Cc1cc(Br)ccc1OCCn1ccnc1
active: activation [10] 37.5% | activation [12] 11.7%
inactive: outcome [1] | outcome [2] | outcome [3] | outcome [4] | outcome [5] | outcome [6] | outcome [7] | outcome [8] | outcome [9] | outcome [11] | outcome [13] | outcome [14] | outcome [15] | outcome [16]

Cc1ccc(C(=O)NC(=S)NNC(=O)c2ccccc2)cc1
inactive: outcome [1] | outcome [2] | outcome [3] | outcome [4] | outcome [5] | outcome [6] | outcome [7] | outcome [8] | outcome [9] | outcome [11] | outcome [13] | outcome [14] | outcome [16]
active: activation [10] 31.5% | activation [12] 72.6% | activation [15] 12.1%

CCN1C(=O)c2cccc3c(S(=O)(=O)Nc4ccccc4OC)ccc1c23
inactive: outcome [1] | outcome [2] | outcome [3] | outcome [4] | outcome [5] | outcome [6] | outcome [7] | outcome [8] | outcome [9] | outcome [10] | outcome [11] | outcome [12] | outcome [13] | outcome [14] | outcome [15] | outcome [16]

CC1CC(C)CN(CCCNC(=O)COc2cc(=O)n(C)c3ccccc23)C1 (stereo not drawn)
active: activation [1] 88% | activation [2] 80% | activation [12] 23.2% | potentiation [14] 26.9%
inactive: outcome [3] | outcome [4] | outcome [5] | outcome [6] | outcome [7] | outcome [8] | outcome [9] | outcome [10] | outcome [11] | outcome [13] | outcome [15] | outcome [16]

COC(=O)c1ccc(N2CCN(C)CC2)c(NC(=O)COc2ccccc2)c1
inactive: outcome [2] | outcome [3] | outcome [4] | outcome [5] | outcome [6] | outcome [7] | outcome [8] | outcome [9] | outcome [10] | outcome [11] | outcome [13] | outcome [14] | outcome [15] | outcome [16]
active: activation [1] 86% | activation [12] 12.3%
